PERK inh: human PERK inhibition, primary cell-based screen; Q9NZJ5; CHO PERK-DD fusion, SEAP luminescence translation reporter; inhibition, % at 5.6 µM; hit rate 0.17% among 220,000;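 active = inhibition above the mean inhibition of all tested compounds plus 3 SD, set separately per screening campaign, cut at about 2.9% in these data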;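 also: PERK kinase domain activated by AP20187 dimerizer at 100 nM; 0% = DMSO with dimerizer and 100% = rapamycin at 8.4 µM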
Target sequence (Q9NZJ5 whole entry, looked up, the tested form may be a part): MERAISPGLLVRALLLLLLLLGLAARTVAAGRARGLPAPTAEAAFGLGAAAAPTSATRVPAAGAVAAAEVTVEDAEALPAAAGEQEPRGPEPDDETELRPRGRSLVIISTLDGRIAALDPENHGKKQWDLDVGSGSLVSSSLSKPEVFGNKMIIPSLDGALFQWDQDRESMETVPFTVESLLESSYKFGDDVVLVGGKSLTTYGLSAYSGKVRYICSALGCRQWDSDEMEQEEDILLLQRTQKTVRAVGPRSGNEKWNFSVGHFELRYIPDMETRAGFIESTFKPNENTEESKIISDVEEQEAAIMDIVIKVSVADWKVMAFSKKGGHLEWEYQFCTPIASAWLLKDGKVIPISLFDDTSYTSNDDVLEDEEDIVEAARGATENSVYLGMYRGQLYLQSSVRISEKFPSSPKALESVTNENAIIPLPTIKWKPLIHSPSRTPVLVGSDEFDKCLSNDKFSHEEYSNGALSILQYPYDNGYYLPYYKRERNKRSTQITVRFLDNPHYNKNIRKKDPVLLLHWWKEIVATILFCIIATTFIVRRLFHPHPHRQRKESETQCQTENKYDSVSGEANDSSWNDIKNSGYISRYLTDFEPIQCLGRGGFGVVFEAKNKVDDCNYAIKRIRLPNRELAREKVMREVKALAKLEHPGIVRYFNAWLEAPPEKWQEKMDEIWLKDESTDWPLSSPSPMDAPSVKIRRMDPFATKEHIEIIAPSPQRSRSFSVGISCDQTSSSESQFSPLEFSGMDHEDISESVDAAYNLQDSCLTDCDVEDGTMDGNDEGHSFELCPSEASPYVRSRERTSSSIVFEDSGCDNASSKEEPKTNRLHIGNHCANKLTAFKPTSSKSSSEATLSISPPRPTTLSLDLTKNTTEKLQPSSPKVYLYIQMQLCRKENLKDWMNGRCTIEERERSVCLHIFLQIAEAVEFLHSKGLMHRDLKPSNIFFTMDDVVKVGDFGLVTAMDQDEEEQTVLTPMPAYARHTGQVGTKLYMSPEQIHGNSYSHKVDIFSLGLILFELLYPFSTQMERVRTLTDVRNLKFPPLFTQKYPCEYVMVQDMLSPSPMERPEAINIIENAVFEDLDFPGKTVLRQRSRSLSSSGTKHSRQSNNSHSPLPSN
eIF4E-4G inh: blocks eIF4E binding to eIF4G | TR-FRET eIF4E-eIF4GI(517-606) binding, 2 h | inhibition, % at 21.7 µM | hit rate 0.37% among 220,000 | AID 782;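 active = inhibition above about 30%, limit read from the data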;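 also: 0% = full FRET control wells and 100% = background wells lacking eIF4GI fragment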
MLLE-PAM2 inh: blocks PAM2 peptide binding to the PABP1 MLLE domain; GST-MLLE / FITC-PAM2 fluorescence polarization; inhibition, % at 20 µM; hit rate 0.36% among 360,000; AID 588489; in the data active = inhibition above about 35%, passing the limit was not always enough;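 also: plate controls were DMSO wells with GST-MLLE for no effect and wells lacking GST-MLLE protein for full effect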
PABP FP inh: blocks human PABP binding to poly(A) RNA | hit rate 1% among 290,000 | P11940 | fluorescence polarization | inhibition, % at 35 µM;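 also: calls also rest on retests at 20 µM and on dose response follow-up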
eIF4H FP inh: inhibitors of RNA binding by human eIF4H | Q15056 | inhibition, % at 35 µM | hit rate 0.94% among 290,000 | eIF4H fluorescence polarization binding assay | AID 2012;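 also: calls also rest on retests at 20 µM and on dose response follow-up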
* hit, by the source's call; ? = inconclusive; . = not tested or not shown; + = active, no number; ! = not confirmed by another sample; [ ] = another dose, or the depositor's remark. An excerpt weighted towards active compounds, which were near 1.6% of everything screened. Unless noted, no rule for the calls is given here.

SMILES	PERK inh	eIF4E-4G inh	MLLE-PAM2 inh	PABP FP inh	eIF4H FP inh
CC[n+]1c(-c2ccccc2)c2cc(N)ccc2c2ccc(N)cc21	.	.	79*	.	.
COc1ccc2c3c1OC1C(O)C=CC4C(C2)[N+](C)(C)CCC341 (centres undefined)	.	.	-32	98*	48
CCOC(=O)c1c(NC(=O)c2c(N)n(CCCOC)c3nc4ccccc4nc23)sc2c1CCCC2	-1	7	4	71*	?
COC(=O)C1=COC(C)C2CN3CCc4c([nH]c5cc(OC)ccc45)C3CC12 (centres undefined)	.	.	-60	.	.
CCOCCCn1c(N)c(C(=O)Nc2sc3c(c2C(=O)OC)CCCC3)c2nc3ccccc3nc21	-1	-5	-2	34	?
C=C1C(O)(c2ccccc2)C2CC[N+]1(C)CC2 (centres undefined)	0	3	-127	57*	-8
COC(=O)C1=C(c2cccc(C#N)c2)C[C@@H]2CC[C@H]1N2C(=O)NCc1ccco1	.	.	9	.	.
CCCCn1c(O)c(C(C)=NC(C)c2ccccc2)c(=O)[nH]c1=O (centres undefined)	-1	-3	-3	59*	+
Nc1ncnc2c1ccn2[C@@H]1O[C@H](CO)[C@@H](O)[C@H]1O	.	.	-1	.	.
CN(C)[C@@H]1C(=O)C(C(N)=O)=C(O)[C@@]2(O)C(=O)C3=C(O)c4c(O)cccc4[C@@](C)(O)[C@H]3[C@H](O)[C@@H]12	0	47*	18	1.5*	87*
Nc1nnc(P(c2ccccc2)c2ccccc2)s1	0	-4	34	6	-5
COC(=O)C1=C(c2ccc(F)cc2OCc2ccccc2)C[C@@H]2CC[C@H]1N2C(=O)NCCc1ccc(F)cc1	.	.	1	.	.
C=CC[C@@H](C)CC(=O)C(CCCN=[N+]=[N-])SOOc1ccccc1 (some centres undefined)	.	.	3	.	.
COC(=O)C1=C(c2ccc(OC)c(OC)c2)C[C@@H]2CC[C@H]1N2C(=O)N1CCOCC1	.	.	4	.	.
COc1cccc(N2C(=O)NC(=O)/C(=C/c3ccc([N+](=O)[O-])s3)C2=O)c1	0	9	14	33*	51
C=CCn1c(O)c(/C=C2/C=CC=N2)c(=O)[nH]c1=O	1	0	-8	1.7*	88*
O=C(O)CCn1cc(C=C2C(=O)NC(=S)NC2=O)c(-c2ccccc2)n1	1	8	42*	7	4
O=C1CC(=O)N(c2cccc(Br)c2)C(=O)N1	.	.	-37	41*	77
CCCCn1c(O)c(C(CC)=NC(C)c2ccccc2)c(=O)[nH]c1=O (centres undefined)	-2	1	-8	1	-11
O=C1NCN(c2ccccc2)C12CCN(C(c1cccs1)c1nnnn1Cc1ccccc1)CC2 (centres undefined)	.	.	7	.	.
O=C(Cn1ncc2c3ccccc3n(Cc3cccc(Cl)c3)c2c1=O)N1CCC2(CC1)OCCO2	-1	1	-22	45*	73*
CN1C(=O)C(=Cc2ccc(N3CCCCC3)o2)C(=O)N(C)C1=S	1	-2	-145	?	?
NCCc1cc(O)c(O)cc1O	.	.	47*!	.	.
COc1ccc(C(=O)N2CCC3(CC2)OCCO3)cc1	.	.	5	15	-4
O=C(c1ccc(Cl)cc1)N1CCC2(CC1)OCCO2	.	.	2	0	2
SMILES	PERK inh	eIF4E-4G inh	MLLE-PAM2 inh	PABP FP inh	eIF4H FP inh
COc1ccc(C=C2C(=O)N(C)C(=O)N(C)C2=O)cc1CSc1ccccn1	0	-3	12	67*	?
C[C@@H]1CN([C@@H](C)CO)C(=O)CCCn2nncc2CO[C@@H]1CN(C)C(=O)Oc1cccc2ccccc12	.	.	-6	.	.
O=C1NC(=O)N(CCc2ccc(F)cc2)C(=O)/C1=C/c1cccs1	1	-4	23	6	1
COc1ccc(C(=O)N2CCCC2=O)cc1	3.0*	2	-6	-4	1
COc1ccccc1N1C(=O)NC(=O)/C(=C/c2ccc([N+](=O)[O-])s2)C1=O	1	3	.	32*	51*
S=C(c1ccc(Cl)cc1)N1CCOCC1	1	20	44*	2	-14
O=C(Cc1ccccc1)OCn1nnc2ccccc2c1=O	0	59*[fluorescence artefact?]	-4	6	2
O=P(O)(O)CN1CCNCCN(CP(=O)(O)O)CCNCC1	.	.	4	.	.
CN1CCC2(CC1)C(C#N)=C(N)NC(S)=C2C#N	0	5	-70	+	55*!
[N-]=[N+]=NCCN1CCC(O)CCC1=O (centres undefined)	.	.	-7	9	6
COC(=O)C1=Nc2ccccc2/C1=C\c1c(O)n(C)c(=O)n(C)c1=O	1	0	-25	18*	63
CN1C(=O)C(=Cc2ccc(SC3CCCCC3)o2)C(=O)N(C)C1=O	3.0*	12	7	2	61
NC(=S)c1cn(C2OC(CO)C(O)C2O)c2ncnc(N)c12 (centres undefined)	3.1*	2	43*	-8	-3
CC(=O)Nc1ccc(OC(=O)N(C)c2ccccc2)cc1	0	4	12	87	+
CCN(CC)P(=O)(NC(=O)c1cccn1C)N(CC)CC	0	-3	-13	?	4.4*
COc1ccc(CC2C(=O)N(C)C(=O)N(C)C2=O)c(OC)c1	0	8	42*	-1	-3
Cn1c(O)c(C=NC2CCN(Cc3ccccc3)CC2)c(=O)[nH]c1=O	0	80*	-5	-11	0
Cc1ccc2[nH]c3c(c2c1)CN(C(=O)CN1C[C@H]2C[C@@H](C1)c1cccc(=O)n1C2)CC3	.	.	16	35*	69
Cc1noc(C)c1COc1ccc(C(=O)NCC2(N(C)C)CCCCC2)cc1	.	.	-5	.	.
CN(C)c1ccc(/C=C2/C(=O)NC(=O)N(Cc3ccco3)C2=O)cc1	2	5	-52	0	?
O=C(NC1CCCCC1)N1C[C@H]2C[C@@H](C1)c1cccc(=O)n1C2	.	.	9	2	-7
Cc1c2cnn(CC(=O)N3CCC4(CC3)OCCO4)c(=O)c2c(C)n1Cc1cccc(Cl)c1	.	.	12	17	-1
CN(C)c1cc[n+](CC(O)C[n+]2ccc(N(C)C)cc2)cc1	.	.	2	.	.
Nc1c2c(nc3ccccc13)CCN(Cc1ccccc1)C2	.	.	88	?	?
O=c1[nH]c(=O)n(C2CCCCCC2)c(O)c1C=NC1CCN(Cc2ccccc2)CC1	0	-3	-38	-13	-6
SMILES	PERK inh	eIF4E-4G inh	MLLE-PAM2 inh	PABP FP inh	eIF4H FP inh
COC(=O)C1=C(c2ccc(F)cc2F)C[C@@H]2CC[C@H]1N2C(=O)N1CCC(O)CC1	.	.	0	.	.
NC(=O)OCCSc1nnc(-c2cccc(C(N)=S)c2)o1	1	-1	41*	-17	2
CC(C)[N+](C)(CCC(C(N)=O)(c1ccccc1)c1ccccc1)C(C)C	2	6	-28	66	12*
CCc1ccc2nc(N3CCC(C(=O)N4CCC5(CC4)OCCO5)CC3)sc2c1	-1	-1	-8	82*	2.3*
O=C1CC(=O)N(c2cccc(C(F)(F)F)c2)C(=O)N1	.	.	-20	-7	6
Nc1cc2nc3ccccc3nc2cc1N	0	36*	97	81*	91*

Screens as filed in PubChem BioAssay.
